This is an account of results in PMC11062922 (Nature Chemical Biology, 2023).

Molecules are shown by their SMILES. Where two headings read alike, the source gives them in different places.

One assay concerns AAK1. Details: species or system human, MV4-11 + K-562 + COLO205 + SK-N-BE2 + OVCAR-8. The settings on record: read-out: apparent Kd, n = 1.
Another assay concerns FLT4. Details: species or system human, MV4-11 + K-562 + COLO205 + SK-N-BE2 + OVCAR-8. The settings on record: read-out: apparent Kd, compound concentrations: 100 nM and 1000 nM (sheet 'Samples'), n = 1.
The test system of a further assay is GAK. More on the design: species or system human, MV4-11 + K-562 + COLO205 + SK-N-BE2 + OVCAR-8. The settings on record: read-out: apparent Kd, n = 1.
A further assay relates to GSK3A. More on the design: species or system human, MV4-11 + K-562 + COLO205 + SK-N-BE2 + OVCAR-8. The settings on record: read-out: apparent Kd, n = 1.
Another assay relates to GSK3B. Details: species or system human, MV4-11 + K-562 + COLO205 + SK-N-BE2 + OVCAR-8. The conditions noted are these: read-out: apparent Kd, n = 1.
The target in another assay is Q6ZSR9 (human, UniProt Q6ZSR9). Details: species or system MV4-11 + K-562 + COLO205 + SK-N-BE2 + OVCAR-8. The conditions noted are these: read-out: apparent Kd, n = 1.
Chain of Q6ZSR9 (Q6ZSR9 whole entry, looked up): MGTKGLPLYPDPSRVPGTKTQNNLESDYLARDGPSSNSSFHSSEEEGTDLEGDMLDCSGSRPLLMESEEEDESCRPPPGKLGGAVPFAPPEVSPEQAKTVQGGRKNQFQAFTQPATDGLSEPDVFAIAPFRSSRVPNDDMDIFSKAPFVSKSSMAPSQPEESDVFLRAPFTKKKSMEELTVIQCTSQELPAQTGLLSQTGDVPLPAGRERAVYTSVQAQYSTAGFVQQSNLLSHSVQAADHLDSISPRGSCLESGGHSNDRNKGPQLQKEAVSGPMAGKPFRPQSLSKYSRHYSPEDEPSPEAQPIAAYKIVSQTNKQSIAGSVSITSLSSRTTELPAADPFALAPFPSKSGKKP
The next assay deals with RET. Details: species or system human, MV4-11 + K-562 + COLO205 + SK-N-BE2 + OVCAR-8. The conditions noted are these: read-out: apparent Kd, compound concentrations: 100 nM and 1000 nM (sheet 'Samples'), n = 1.
The next assay has as its system PKN1. Details: species or system human, MV4-11 + K-562 + COLO205 + SK-N-BE2 + OVCAR-8. The settings on record: read-out: apparent Kd; compound concentrations:100 nM and 1000 nM (sheet 'Samples'); n = 1.
The next assay deals with PKN3. Details: species or system human, MV4-11 + K-562 + COLO205 + SK-N-BE2 + OVCAR-8. The conditions noted are these: read-out: apparent Kd; compound concentrations:100 nM and 1000 nM (sheet 'Samples'); n = 1.
A further assay has as its system BMP2K. Details: species or system human, MV4-11 + K-562 + COLO205 + SK-N-BE2 + OVCAR-8. The settings on record: read-out: apparent Kd, compound concentrations: 100 nM and 1000 nM (sheet 'Samples'), n = 1.
Another assay deals with CSNK2A1;CSNK2A3. Details: species or system human, MV4-11 + K-562 + COLO205 + SK-N-BE2 + OVCAR-8. The conditions noted are these: read-out: apparent Kd; compound concentrations: 100 nM and 1000 nM (sheet 'Samples'), CATDS: 3.8490357435000497E-2; n = 1.
In a further assay the test system is CSNK2A2. Details: species or system human, MV4-11 + K-562 + COLO205 + SK-N-BE2 + OVCAR-8. The settings on record: read-out: apparent Kd, compound concentrations: 100 nM and 1000 nM (sheet 'Samples'), n = 1.
For another assay, the system named is CLK1. Details: species or system human, MV4-11 + K-562 + COLO205 + SK-N-BE2 + OVCAR-8. The settings on record: read-out: apparent Kd, n = 1.
The subject of the next assay is CLK4. More on the design: species or system human, MV4-11 + K-562 + COLO205 + SK-N-BE2 + OVCAR-8. The settings on record: read-out: apparent Kd, n = 1.
For the next assay, the system named is MELK. Details: species or system human, MV4-11 + K-562 + COLO205 + SK-N-BE2 + OVCAR-8. The settings on record: read-out: apparent Kd, n = 1.
For another assay, the system named is NUAK1. More on the design: species or system human, MV4-11 + K-562 + COLO205 + SK-N-BE2 + OVCAR-8. The conditions noted are these: read-out: apparent Kd; compound concentrations: 100 nM and 1000 nM (sheet 'Samples'), CATDS: 0.318304060181621; n = 1.
For a further assay, the system named is FLT3. More on the design: species or system human, MV4-11 + K-562 + COLO205 + SK-N-BE2 + OVCAR-8. The conditions noted are these: read-out: apparent Kd; compound concentrations:100 nM and 1000 nM (sheet 'Samples'); n = 1.
The subject of another assay is SIK2. More on the design: species or system human, MV4-11 + K-562 + COLO205 + SK-N-BE2 + OVCAR-8. The conditions noted are these: read-out: apparent Kd; compound concentrations:100 nM and 1000 nM (sheet 'Samples'); n = 1.
[1] abbreviates: compound concentrations:100 nM and 1000 nM (sheet 'Samples').

Take `Cl.Cn1cc(C2=C(c3c4n(c5ccccc35)CCNC4)C(=O)NC2=O)c2ccccc21` [RO0318365-001]: the potency estimated from few doses was 1.48 µM with AAK1 (compound concentrations: 100 nM and 1000 nM (sheet 'Samples'), CATDS: 5.2349611072723602E-2); 1.61 µM in the assay with FLT4 (CATDS: 5.0705018296343198E-2); 0.831 µM in the assay on GAK (compound concentrations: 100 nM and 1000 nM (sheet 'Samples'), CATDS: 6.7472142671723495E-2); 0.357 µM with GSK3A (compound concentrations: 100 nM and 1000 nM (sheet 'Samples'), CATDS: 0.111142354700942); 0.314 µM in the assay with GSK3B (compound concentrations: 100 nM and 1000 nM (sheet 'Samples'), CATDS: 0.121394136436775); 1.55 µM with Q6ZSR9 (compound concentrations: 100 nM and 1000 nM (sheet 'Samples'), CATDS: 5.14338241951754E-2). For the same molecule, the potency estimated from few doses in the assay on RET (CATDS: 5.70762931789019E-2) was 1.19 µM.

Consider `CCn1c(-c2nonc2N)nc2cncc(C(=O)N3CC[C@H](N)C3)c21.Cl` [SB-772077-B], for which the potency estimated from few doses in the assay with AAK1 (setting [1]) is 1.7 µM; in the assay on GSK3A (setting [1]), 1.1 µM; in the assay with PKN1, 0.484 µM; in the assay on PKN3, 1.71 µM; in the assay with Q6ZSR9 (setting [1]), 1.88 µM.

With `NS(=O)(=O)c1ccc(N/N=C2\C(=O)Nc3ccc4ncccc4c32)cc1` [GW305178X], the potency estimated from few doses was 1.34 µM in the assay on AAK1 (compound concentrations: 100 nM and 1000 nM (sheet 'Samples'), CATDS: 4.5052292202984998E-2); 1.51 µM in the assay with BMP2K (CATDS: 4.3500032535549099E-2); 2.36 µM in the assay on CSNK2A1;CSNK2A3; 1.67 µM with CSNK2A2 (CATDS: 4.2211322900730999E-2); 1.41 µM with Q6ZSR9 (compound concentrations: 100 nM and 1000 nM (sheet 'Samples'), CATDS: 4.4355829104281E-2).

`CNc1nccc(-c2ccc3c(N)n[nH]c3c2)n1` [GSK2206003A]: the potency estimated from few doses in the assay on AAK1 (compound concentrations: 100 nM and 1000 nM (sheet 'Samples'), CATDS: 0.11797009071744601) is 0.108 µM; in the assay on BMP2K (CATDS: 5.7170227951540302E-2) it was 0.897 µM; in the assay with CLK1 (compound concentrations: 100 nM and 1000 nM (sheet 'Samples'), CATDS: 0.21779714475359599), 0.0365 µM; in the assay with CLK4 (compound concentrations: 100 nM and 1000 nM (sheet 'Samples'), CATDS: 0.18290440862860499) it was 0.048 µM; in the assay with MELK (compound concentrations: 100 nM and 1000 nM (sheet 'Samples'), CATDS: 0.103385588540624), 0.145 µM; in the assay with Q6ZSR9 (compound concentrations: 100 nM and 1000 nM (sheet 'Samples'), CATDS: 0.14345562945172299), 0.0731 µM. Moreover, the potency estimated from few doses in the assay on RET (CATDS: 0.14057536576690199) was 0.076 µM.

With `CN(C)c1ccc2c(c1)/C(=C/Nc1ccc(S(N)(=O)=O)cc1)C(=O)N2` [GW416469X], the potency estimated from few doses is 1.64 µM with AAK1 (compound concentrations: 100 nM and 1000 nM (sheet 'Samples'), CATDS: 7.2948540677608101E-2); 1.6 µM in the assay on BMP2K (CATDS: 7.3539976386738704E-2); 1.82 µM with CSNK2A2 (CATDS: 7.0643002799247095E-2); 1.59 µM in the assay with FLT4 (CATDS: 7.3701429425290094E-2); 0.0866 µM with NUAK1.

`COc1ccc(Nc2nccc(NCCNC(=O)Nc3cc(C)ccc3C)n2)cc1` [GSK1379899A]: the potency estimated from few doses in the assay with AAK1 (compound concentrations: 100 nM and 1000 nM (sheet 'Samples'), CATDS: 4.14189738717365E-2) was 1.93 µM; in the assay on GAK (compound concentrations: 100 nM and 1000 nM (sheet 'Samples'), CATDS: 4.9044286773088197E-2), 1.22 µM; in the assay on GSK3A (compound concentrations: 100 nM and 1000 nM (sheet 'Samples'), CATDS: 0.21656856359749399), 0.102 µM; in the assay on GSK3B (compound concentrations: 100 nM and 1000 nM (sheet 'Samples'), CATDS: 4.8399492982865999E-2) it was 1.26 µM.

As to `NS(=O)(=O)c1cccc(-c2ccc3c(NC(=O)C4CC4)n[nH]c3c2)c1` [SB-741905], the potency estimated from few doses is 1.21 µM with AAK1 (compound concentrations: 100 nM and 1000 nM (sheet 'Samples'), CATDS: 0.126213197239569); 2.41 µM with Q6ZSR9 (compound concentrations: 100 nM and 1000 nM (sheet 'Samples'), CATDS: 0.101605627816376).

On to `CCn1c(-c2nonc2N)nc2cncc(Br)c21` [SB-738004], for which the potency estimated from few doses in the assay with AAK1 (setting [1]) was 0.517 µM; in the assay on CLK1 (setting [1]) it was 1.42 µM; in the assay on CLK4 (setting [1]) it was 0.505 µM; in the assay on FLT3, 1.19 µM; with GSK3A (setting [1]) it was 0.445 µM; with GSK3B (setting [1]) it was 0.724 µM. In addition, the potency estimated from few doses in the assay with MELK (setting [1]) is 1.66 µM; in the assay on PKN1, 0.553 µM; in the assay with PKN3, 1.32 µM; with Q6ZSR9 (setting [1]), 0.369 µM.

For `Cc1occc1-c1nc(N)c(OC[C@@H](N)Cc2c[nH]c3ccccc23)cc1-c1cc2c(C)n[nH]c2cn1` [GSK1660450B], the potency estimated from few doses was 1.07 µM with AAK1 (setting [1]); 0.339 µM in the assay with CLK1 (setting [1]); 0.441 µM in the assay on CLK4 (setting [1]); 0.0382 µM in the assay with GAK (setting [1]); 0.273 µM in the assay with GSK3A (setting [1]); 0.0626 µM in the assay with GSK3B (setting [1]). In addition, the potency estimated from few doses with PKN1 is 0.0876 µM; in the assay on PKN3 it was 0.845 µM; with Q6ZSR9 (setting [1]), 1.67 µM; in the assay on SIK2 it was 0.427 µM.
